PubChem BioAssay AID720542 (National Center for Advancing Translational Sciences (NCATS), 2013)
Screen size: about 360,000 compounds; about 740 (0.21%) were called active. About 2% were inconclusive and are not listed. The call rests on the fitted dose curve; in most records, active means well fitted inhibition curve with a large enough effect; inconclusive means small, poorly fitted or top-dose-only effect; inactive means no such curve, though single readings can be large or run the other way. The list comes from a sample in which actives are over-represented; it also holds similar structures and randomly drawn compounds. A call without a number means that no potency is given here.

The compounds below were run on Plasmodium falciparum AMA1 (3D7) - RON2 peptide interaction (assay: qHTS for Inhibitors of AMA1-RON; Towards Development of Antimalarial Drug Lead: Primary Screen). Conditions: AlphaScreen AMA1-biotinylated RON2 peptide binding; series mostly up to 58.2 µM.
Excerpt: Plasmodium, the causative agent of malaria, is one of the world's deadliest parasitic diseases. Currently there is no vaccine available and there is widespread resistance to common anti-malarial drugs. This warrants novel, alternative approaches for developing improved therapy. During infection, one such essential interaction is between two parasite proteins, the apical membrane antigen1 (AMA1) that is translocated onto the merozoite surface and the rhoptry neck protein 2 (RON2), which is transferred to the red blood cells (RBC) membrane during invasion (Besteiro et.al., 2009). Recently, the Miller lab has shown that the interaction between AMA1 and RON2 is essential for junction formation of the parasite with the host cell (Srinivasan et.al., 2011). The binding of the RON2 peptide to the hydrophobic pocket in AMA triggers the formation of the moving junction which provides a firm anchor for the parasite to pull itself into the RBC using its actin-myosin motor; an irreversible step that commits the parasite for invasion. Only one AMA1 and RON2 genes exists in Plasmodium and there are no alternate pathways. Moreover, the region corresponding to RON2 peptide is conserved in all P. falciparum isolates for which sequences are available. The key residues in the AMA1 hydrophobic pocket that binds RON2 are also conserved and indicate a functional constraint governing this essential step in invasion since a short RON2 peptide (RON2L) corresponding to the binding region on AMA1 is sufficient to compete with the native RON2 protein and inhibits invasion (Tonkin et.al, 2011). Therefore, developing small molecule inhibitors of this interaction offers a promising target opening a new arena for anti-malarial therapeutics drug design.
In collaboration with the Miller lab, a quantitative High Throughput Screen using the AlphScreen technology was developed using a recombinant his-tagged AMA1 and a biotinylated RON2 peptide. This fluorescent screen was assayed against the NIH Molecular Libraries Small Molecule Repository (MLSMR). Inhibition of this protein-protein interaction is the desired outcome of this assay. However, due the limitations of this AlphaScreen assay, a large number of artifacts were observed. An AlphaScreen counterscreen was run to identify the true inhibitors, triage compound activity, and weed out false positives.
NIH Chemical Genomics Center [NCGC]
NIH Molecular Libraries Probe Centers Network [MLPCN]
Assay Submitter (PI): Louis Miller, National Institute of Allergy and Infectious Disease (NIAID)
Two microliters of his-tagged AMA1 3D7 allele protein (final concentration 25 nM) was dispensed into a 1,536-well assay plate. Small molecules and positive control peptides were pin-transferred (23 nL or 46 nL) via Kalypsys pin-tool equipped with a 1,536-pin array, resulting in final compound and peptide concentration ranges of 91.5 nM - 57.2 µM, and 15.6 nM - 2.00 µM, respectively. Unlabeled RON2 peptide or R1 peptide ([…]) that specifically binds the 3D7 AMA1 was used as a positive control that inhibited the binding of RON2L to AMA1. After 15 minutes incubation, 1 uL of biotinylated RON2 peptide (final concentration 25 nM) or buffer were dispensed and the assay plate was incubated for an additional 30 minutes at room temperature and protected from light. This was followed by an addition of 1 uL mixture of donor and acceptor beads (10 ug/mL final concentrations for each). The plates were incubated for 30 min at room temperature and read using the EnVision(R) plate reader (PerkinElmer). Maximum inhibition response was normalized to the positive control signal while no inhibition response was normalized to the DMSO treated wells.
Further: nearly all actives have a fitted effect of over 45% in size.
Potency means the concentration at half of the fitted maximal effect.

Row | Compound | Potency
1 | CCCCN(C(=O)CSCc1ccc(C)cc1)c1c(N)n(Cc2ccccc2)c(=O)[nH]c1=O | inactive
2 | CCOC(=O)C1CCCN(C(=O)c2ccc(CS(=O)(=O)c3ccc(Br)cc3)o2)C1 (stereo unspecified) | inactive
3 | COc1ccc(N2CCN(C(=S)Nc3ccc(S(N)(=O)=O)cc3)CC2)cc1 | inactive
4 | Cc1cc(O)c(C(=O)/C=C/c2c(F)c(F)c(F)c(F)c2F)c(=O)o1 | inactive
5 | CCN(CC)C(=O)CSc1nnc(-c2cnccn2)n1-c1ccc(C)cc1 | inactive
6 | CC(C)(C)C1CCC(=O)N2CCC[C@]2(c2ccccc2)C1 (stereo partly specified) | inactive
7 | Cc1cc(NC(=O)CCS(=O)(=O)c2ccc(F)cc2)no1 | inactive
8 | CC(=O)c1ccc(S(=O)(=O)NC2CC(=O)N(c3ccc4c(c3)OCCO4)C2)cc1 (stereo unspecified) | inactive
9 | C=CC(=O)Nc1ccc(Nc2ccnc(Nc3ccc(N4CCN(C)CC4)cc3)n2)cc1 | 15.8 µM (active)
10 | CCOC(=O)C1(Cc2ccccc2C)CCCN(S(C)(=O)=O)C1 (stereo unspecified) | inactive
11 | CCNC(=O)N1CCNC(=O)C1CC(=O)Nc1ccc(C(=O)OCC)cc1 (stereo unspecified) | inactive
12 | Cc1cccc(CSc2nc3c(c(=O)n2C)SCC3)c1 | inactive
13 | O=C(Nn1cnnc1)c1cc(Cl)ccc1Cl | inactive
14 | N#Cc1ccc(/C=C2\CCn3c2nc2cc(C(=O)O)ccc2c3=O)cc1 | inactive
15 | CSc1nnc2c(n1)OC(c1cn(C)c3ccccc13)N(C(C)=O)c1ccccc1-2 (stereo unspecified) | inactive
16 | COc1cccc(N(C(=O)c2snc(C(N)=O)c2N)C(C(=O)NCC2CCCO2)c2c[nH]c3ccccc23)c1 (stereo unspecified) | inactive
17 | C[C@H](CO)N1C[C@H](C)[C@@H](CN(C)C(=O)NC2CCCCC2)Oc2ccc(NC(=O)c3ccncc3)cc2C1=O | inactive
18 | Cc1ccc(/C=C2\CCn3c2nc2cc(C(=O)O)ccc2c3=O)c(C)c1 | inactive
19 | CCCN(CCC)CC(O)COc1ccccc1C(=O)Nc1ccccc1 (stereo unspecified) | inactive
20 | CCOC(=O)c1ccccc1NC(=O)COC(=O)C(Cc1c[nH]c2ccccc12)NC(C)=O (stereo unspecified) | inactive
21 | CCOC(=O)C1=C(CC)Nc2ccccc2N=C1NC(=O)c1cccc(S(=O)(=O)N2CCCC2)c1 | inactive
22 | CC1CCC(NC(=O)CN(C)S(=O)(=O)c2ccc3c(c2)c(=O)n(C)c(=O)n3C)CC1 (stereo unspecified) | inactive
23 | O=S(=O)(c1ccc(Br)cc1)c1nc(-c2ccccc2)oc1NCc1cccnc1 | inactive
24 | O=C1CCC/C=C\C[C@@H](CC(=O)N(CCO)Cc2ccccc2)C(=O)NCCO1 | inactive
25 | CCCN(CCC)S(=O)(=O)c1ccc(C(=O)N2CC3CCC(CC3)C2)cc1 | inactive
26 | CC(C)C(=O)NCC(c1cccs1)S(=O)(=O)c1ccc(F)cc1 (stereo unspecified) | inactive

Row | Compound | Potency
27 | CCOC(=O)c1c(-n2cnnn2)sc(C)c1C | inactive
28 | COc1ccc(OC)c(C2C3=C(N=c4s/c(=C\c5cccc(O)c5)c(=O)n42)c2ccccc2CC3)c1 (stereo unspecified) | inactive
29 | C=CCNc1nc(N)c(C(=C(C#N)C#N)c2ccccc2)s1 | inactive
30 | NC(=O)CCCC1=NS(=O)(=O)c2ccccc2N1 | inactive
31 | COc1cc(C(=O)OCC(=O)N(CC(C)C)C2CCS(=O)(=O)C2)ccc1OCC(C)C (stereo unspecified) | inactive
32 | O=[N+]([O-])c1ccc(Sc2n[nH]c(-c3ccco3)n2)nc1 | inactive
33 | CCCCN(C(=O)c1ccc(OC(F)(F)F)cc1)c1c(N)n(CCC)c(=O)[nH]c1=O | inactive
34 | CN(C)C(=O)CSc1n[nH]c(-c2ccco2)n1 | inactive
35 | O=C1CC(=O)Nc2cc(S(=O)(=O)N3CCN(c4cccc(C(F)(F)F)c4)CC3)ccc2N1 | inactive
36 | O=C(OCC#CCSc1nnc(-c2ccncc2)o1)c1sc2ccccc2c1Cl | inactive
37 | O=C(CSc1nnc(-c2cccs2)n1Cc1ccccc1)N1CCc2ccccc2C1 | inactive
38 | CC12COC3(C(=O)Nc4ccc(Cl)cn4)CC1CCC32C (stereo unspecified) | inactive
39 | O=C(NC1CCCC1)C(NS(=O)(=O)c1ccc(Br)s1)c1ccccc1 (stereo unspecified) | inactive
40 | CCCCN=C1N/C(=C\c2ccco2)C(=O)N1c1ccccc1 | inactive
41 | COc1ccc(C2CC(c3ccc(C)cc3)Nc3nc(N)nn32)cc1 (stereo unspecified) | 3.16 µM (active)
42 | CC(=O)Nc1nc(C)c(Cc2ccccc2)c(=O)[nH]1 | inactive
43 | COc1ccccc1CN1CCN(C(=O)Cc2ccccc2)CC1 | inactive
44 | Cc1ccc(N(C(=O)Cc2cccs2)C(C(=O)NCC2CCCO2)c2ccncc2)cc1 (stereo unspecified) | inactive
45 | CC(C)CCNC(=O)Cn1c(=O)oc2cc(S(=O)(=O)N3CC(C)CC(C)C3)ccc21 (stereo unspecified) | inactive
46 | CN1CCN(Cc2nc3cc(NC(=O)COc4ccc([N+](=O)[O-])cc4)ccc3n2C)CC1 | inactive
47 | OCC#CC[N+]1(CC#Cc2ccccc2)CCCC1 | inactive
48 | OC(c1ccc(Cl)cc1)C(CN1CCOCC1)c1ccccc1 (stereo unspecified) | inactive
49 | COc1ccc(/C(N)=N/OC(=O)Oc2ccccc2)cc1 | inactive
50 | CC(C)CC(=O)N1CCN(Cc2cccc(Cl)c2)CC1 | inactive
51 | CSc1c(SCc2ccccc2)cnn(Cc2ccccc2)c1=O | inactive
